The supplement of paper PMC6522484
± gives the standard deviation of the averaged measurements.

What was measured:
[1] = tested on: DLD1; assay: cell viability (CellTiter-Glo) relative to plate median (fraction of plate median); higher = more viable cells; conditions: 5 µM; treatment time 24 h; reporter: 7TFP
How it was run: (§1)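 Each entry is a luminescence signal normalised to the plate median, averaged over independent replicates. The replicate count was two, and the cells were colorectal cancer lines with stable lentiviral TCF/Wnt firefly luciferase reporters exposed to library compounds at a final 5 µM for 24 h. Firefly luciferase and CellTiterGlo were measured on parallel plates.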

[2] = tested on: HCT116; assay: as above; conditions: 5 µM; treatment time 24 h; reporter: TCF4/Wnt
How it was run: as §1

[3] = tested on: SW480; assay: as above; conditions: 5 µM; treatment time 24 h; reporter: 7TFP
How it was run: as §1

[4] = tested on: DLD1; assay: TCF/Wnt firefly luciferase reporter signal relative to plate median (fraction of plate median); higher = higher Wnt reporter signal; conditions: 5 µM; treatment time 24 h; reporter: 7TFP
How it was run: as §1

[5] = tested on: SW480; assay: as above; conditions: 5 µM; treatment time 24 h; reporter: 7TFP
How it was run: as §1

| SMILES | cell viability [1] | cell viability [2] | cell viability [3] | TCF/Wnt firefly luciferase reporter signal [4] | TCF/Wnt firefly luciferase reporter signal [5] |
| --- | --- | --- | --- | --- | --- |
| COc1cc(C/C=C/c2ccccc2)c(OC)cc1O | 1.02 ± 0.055 | 1.06 ± 0.093 | 1.03 ± 0.042 | 1.05 ± 0.22 | 1.04 ± 0.035 |
| COc1ccc(CC(=O)c2ccc(O)cc2O)cc1 | 0.962 ± 0.054 | 0.955 ± 0.14 | 0.995 ± 0.036 | 1.13 ± 0.057 | 1.07 ± 0.078 |
| C=CC1=C(C)c2cc3[nH]c(cc4nc(cc5[nH]c(cc1n2)c(C)c5CCC(=O)O)C(CCC(=O)O)=C4C)c(C)c3C=C | 1 ± 0.028 | 0.964 ± 0.12 | 0.963 ± 0.053 | 0.967 ± 0.027 | 0.992 ± 0.0057 |
| COc1ccc(CN(CCN(C)C)c2ncccn2)cc1 | 0.994 ± 0.0057 | 0.969 ± 0.086 | 1 ± 0.055 | 0.9635 ± 0.00071 | 0.931 ± 0.021 |
| COc1cc(C(C)=O)cc(OC)c1O | 1.03 | 0.922 ± 0.086 | 1.01 ± 0.018 | 0.946 ± 0.1 | 0.958 ± 0.012 |
| C[C@H]1C(=O)CC[C@@H]2[C@]1(C)CC[C@H]1[C@@]2(C)CC[C@@]2(C)[C@@H]3CC(C)(C)CC[C@]3(C)CC[C@]12C | 1.04 ± 0.014 | 0.983 ± 0.052 | 0.9995 ± 0.00071 | 0.95 ± 0.042 | 0.88 ± 0.09 |
| CC1(C)CC[C@]2(C(=O)O)[C@H](O)C[C@]3(C)C(=CC[C@@H]4[C@@]5(C)CC[C@H](O)C(C)(C)[C@@H]5CC[C@]43C)[C@H]2C1 | 0.9085 ± 0.0035 | 0.94 ± 0.16 | 0.9525 ± 0.0092 | 0.919 ± 0.033 | 0.999 ± 0.016 |
| COC1(C)CCC2OC2(C)CCC2C1CC2(C)C (stereo not given) | 1.1 ± 0.099 | 0.97 ± 0.02 | 1.08 ± 0.042 | 0.934 ± 0.063 | 1.02 ± 0.044 |
| CN(C)[C@@H]1C(O)=C(C(N)=O)C(=O)[C@@]2(O)C(O)=C3C(=O)c4c(O)cccc4[C@@](C)(O)[C@H]3C[C@@H]12 | 0.988 ± 0.074 | 1.04 ± 0.093 | 1 ± 0.024 | 0.911 ± 0.11 | 0.839 ± 0.031 |
| Nc1ccn([C@@H]2O[C@H](CO)[C@@H](O)[C@@H]2O)c(=O)n1 | 0.987 ± 0.018 | 0.849 ± 0.092 | 1.1 ± 0.064 | 1.08 ± 0.11 | 0.968 ± 0.14 |
| CC(C)=CC1C(CO)C1(C)C (stereo not given) | 0.996 ± 0.049 | 0.948 ± 0.061 | 1.02 ± 0.014 | 0.984 ± 0.052 | 0.97 ± 0.18 |
| COC(=O)c1c(OC)cc2c(c1C)Oc1c(Cl)c(O)c(Cl)c(C)c1C(=O)O2 | 1.02 ± 0.036 | 1.04 ± 0.014 | 0.99 ± 0.0042 | 1.05 ± 0.085 | 0.954 ± 0.028 |
| CCCc1cc(C(N)=S)ccn1 | 0.972 ± 0.022 | 1.05 ± 0.021 | 0.976 ± 0.063 | 1.015 ± 0.0071 | 1.04 ± 0.021 |
